# Data published in PubChem BioAssay AID624161 (National Center for Advancing Translational Sciences (NCATS), 2012).
# This is one part of the list. Records with an inconclusive call do not appear. Active and inactive are the calls of the source. Calls come from the whole dose curve; as a rule, active = well fitted inhibition curve with a large enough effect; inconclusive = small, poorly fitted or top-dose-only effect; inactive = no such curve, though single readings can be large or run the other way.
# Molecular target: Histone-lysine N-methyltransferase 2A (Homo sapiens) (UniProt Q03164)
# Sequence (Q03164 whole entry, looked up, the tested form may be a part): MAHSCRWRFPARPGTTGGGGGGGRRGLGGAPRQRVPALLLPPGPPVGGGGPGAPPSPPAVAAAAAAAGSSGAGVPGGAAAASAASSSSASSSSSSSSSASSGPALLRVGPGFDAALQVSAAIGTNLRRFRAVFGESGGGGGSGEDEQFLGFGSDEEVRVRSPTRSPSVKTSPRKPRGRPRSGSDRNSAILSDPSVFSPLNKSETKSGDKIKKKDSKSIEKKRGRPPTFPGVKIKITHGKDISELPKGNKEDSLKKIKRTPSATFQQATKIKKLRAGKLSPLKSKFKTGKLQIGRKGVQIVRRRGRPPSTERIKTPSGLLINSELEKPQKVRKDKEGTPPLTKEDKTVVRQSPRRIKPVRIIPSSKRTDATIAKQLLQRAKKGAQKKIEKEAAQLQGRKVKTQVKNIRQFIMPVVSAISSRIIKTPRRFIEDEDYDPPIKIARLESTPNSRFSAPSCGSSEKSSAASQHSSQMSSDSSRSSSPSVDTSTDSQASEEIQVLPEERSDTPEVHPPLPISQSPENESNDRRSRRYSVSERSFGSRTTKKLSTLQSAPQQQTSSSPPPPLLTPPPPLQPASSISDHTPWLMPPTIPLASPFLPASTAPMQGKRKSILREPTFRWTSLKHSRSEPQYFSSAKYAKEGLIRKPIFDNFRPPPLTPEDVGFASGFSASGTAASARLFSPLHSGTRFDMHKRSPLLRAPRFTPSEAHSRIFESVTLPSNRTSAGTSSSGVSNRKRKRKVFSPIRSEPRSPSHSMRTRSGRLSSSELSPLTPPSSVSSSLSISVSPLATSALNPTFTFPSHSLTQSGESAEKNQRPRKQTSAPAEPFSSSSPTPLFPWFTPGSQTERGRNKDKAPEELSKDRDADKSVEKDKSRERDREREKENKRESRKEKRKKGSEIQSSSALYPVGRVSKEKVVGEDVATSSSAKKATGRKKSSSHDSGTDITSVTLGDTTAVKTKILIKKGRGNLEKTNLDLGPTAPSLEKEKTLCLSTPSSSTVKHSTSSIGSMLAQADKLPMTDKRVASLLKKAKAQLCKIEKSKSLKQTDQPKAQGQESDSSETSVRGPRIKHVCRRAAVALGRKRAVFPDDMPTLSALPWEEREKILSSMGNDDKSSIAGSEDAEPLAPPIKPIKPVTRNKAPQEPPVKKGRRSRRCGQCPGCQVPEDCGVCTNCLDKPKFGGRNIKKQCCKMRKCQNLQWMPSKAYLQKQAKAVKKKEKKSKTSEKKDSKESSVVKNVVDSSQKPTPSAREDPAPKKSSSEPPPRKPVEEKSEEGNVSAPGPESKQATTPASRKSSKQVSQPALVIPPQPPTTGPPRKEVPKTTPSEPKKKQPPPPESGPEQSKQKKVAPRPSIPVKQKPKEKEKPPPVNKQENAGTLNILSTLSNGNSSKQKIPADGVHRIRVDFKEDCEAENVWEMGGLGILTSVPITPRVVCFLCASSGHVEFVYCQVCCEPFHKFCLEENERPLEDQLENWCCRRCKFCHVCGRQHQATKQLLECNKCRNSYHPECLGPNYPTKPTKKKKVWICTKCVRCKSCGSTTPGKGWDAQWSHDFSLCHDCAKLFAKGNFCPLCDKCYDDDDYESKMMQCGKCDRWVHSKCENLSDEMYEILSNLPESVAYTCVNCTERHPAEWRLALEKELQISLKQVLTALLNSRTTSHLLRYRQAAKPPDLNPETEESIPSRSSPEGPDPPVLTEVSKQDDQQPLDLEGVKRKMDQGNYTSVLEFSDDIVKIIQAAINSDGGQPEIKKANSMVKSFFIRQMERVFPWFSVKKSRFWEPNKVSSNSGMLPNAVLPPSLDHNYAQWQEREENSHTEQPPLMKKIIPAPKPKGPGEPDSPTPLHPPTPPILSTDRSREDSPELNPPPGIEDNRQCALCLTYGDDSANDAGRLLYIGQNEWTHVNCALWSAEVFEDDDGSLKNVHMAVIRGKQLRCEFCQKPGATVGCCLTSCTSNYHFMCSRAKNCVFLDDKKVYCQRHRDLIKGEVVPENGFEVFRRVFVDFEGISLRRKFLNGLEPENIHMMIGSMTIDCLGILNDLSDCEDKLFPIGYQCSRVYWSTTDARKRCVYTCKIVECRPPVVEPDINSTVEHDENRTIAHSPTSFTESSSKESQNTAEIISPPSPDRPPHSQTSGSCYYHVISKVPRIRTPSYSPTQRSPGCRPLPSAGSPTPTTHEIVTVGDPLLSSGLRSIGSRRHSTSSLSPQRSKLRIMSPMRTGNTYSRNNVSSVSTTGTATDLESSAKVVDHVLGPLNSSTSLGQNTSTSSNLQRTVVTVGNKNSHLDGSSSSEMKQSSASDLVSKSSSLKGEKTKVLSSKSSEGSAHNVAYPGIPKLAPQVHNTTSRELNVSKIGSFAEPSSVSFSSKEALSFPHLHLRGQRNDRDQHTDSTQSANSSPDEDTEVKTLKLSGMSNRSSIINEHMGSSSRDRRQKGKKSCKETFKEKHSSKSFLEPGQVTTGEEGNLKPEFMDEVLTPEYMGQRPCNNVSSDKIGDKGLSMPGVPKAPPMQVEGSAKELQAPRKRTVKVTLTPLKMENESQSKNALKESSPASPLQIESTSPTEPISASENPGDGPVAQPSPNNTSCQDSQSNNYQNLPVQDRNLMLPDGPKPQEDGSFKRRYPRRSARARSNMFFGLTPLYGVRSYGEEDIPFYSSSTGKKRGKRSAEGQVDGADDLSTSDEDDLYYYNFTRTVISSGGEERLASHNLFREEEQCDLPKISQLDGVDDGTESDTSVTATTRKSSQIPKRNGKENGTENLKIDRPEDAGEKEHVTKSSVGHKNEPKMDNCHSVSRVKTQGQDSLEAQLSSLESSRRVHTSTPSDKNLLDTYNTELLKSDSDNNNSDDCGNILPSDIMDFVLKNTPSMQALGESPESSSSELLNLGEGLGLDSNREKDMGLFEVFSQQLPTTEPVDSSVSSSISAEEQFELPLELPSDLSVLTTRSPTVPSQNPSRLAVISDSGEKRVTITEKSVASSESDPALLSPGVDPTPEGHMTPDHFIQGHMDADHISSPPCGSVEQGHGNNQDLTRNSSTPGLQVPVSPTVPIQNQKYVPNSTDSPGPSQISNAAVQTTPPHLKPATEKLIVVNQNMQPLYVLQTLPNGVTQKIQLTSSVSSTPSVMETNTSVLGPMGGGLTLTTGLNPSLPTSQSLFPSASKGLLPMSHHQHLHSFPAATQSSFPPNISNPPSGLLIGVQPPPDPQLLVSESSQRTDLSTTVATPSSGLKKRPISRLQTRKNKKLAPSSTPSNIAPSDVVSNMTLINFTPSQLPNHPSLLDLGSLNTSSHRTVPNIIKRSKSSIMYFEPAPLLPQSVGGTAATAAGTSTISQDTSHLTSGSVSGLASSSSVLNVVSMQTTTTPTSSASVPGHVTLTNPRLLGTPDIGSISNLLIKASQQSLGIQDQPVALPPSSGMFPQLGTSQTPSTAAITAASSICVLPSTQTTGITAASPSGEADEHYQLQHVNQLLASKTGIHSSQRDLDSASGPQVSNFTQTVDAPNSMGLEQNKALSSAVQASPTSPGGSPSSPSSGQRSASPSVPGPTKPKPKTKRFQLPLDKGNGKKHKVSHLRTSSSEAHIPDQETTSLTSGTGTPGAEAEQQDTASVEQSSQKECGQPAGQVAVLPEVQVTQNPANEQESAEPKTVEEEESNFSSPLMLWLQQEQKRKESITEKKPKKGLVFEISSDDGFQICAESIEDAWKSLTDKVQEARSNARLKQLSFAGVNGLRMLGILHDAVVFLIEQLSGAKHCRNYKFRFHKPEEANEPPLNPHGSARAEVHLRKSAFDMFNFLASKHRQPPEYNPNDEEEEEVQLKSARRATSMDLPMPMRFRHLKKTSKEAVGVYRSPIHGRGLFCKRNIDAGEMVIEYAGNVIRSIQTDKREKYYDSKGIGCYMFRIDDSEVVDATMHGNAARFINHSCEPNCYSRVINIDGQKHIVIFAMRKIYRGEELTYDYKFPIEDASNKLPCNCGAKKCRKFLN
# Assay: qHTS Fluorescence Polarization (FP) Assay for Inhibitors of MLL CXXC domain - DNA interaction: Texas Red FP; note: nearly all actives have a fitted effect of over 75% in size
# Conditions: MLL CXXC-DNA binding; series mostly up to 345 µM
# Text: The MLL (Mixed Lineage Luekemia) gene is involved in chromosomal translocation that results in either acute lymphoid leukemia (ALL) or acute myeloid leukemia (AML). Chromasomal translocation of MLL gene is responsible for the fusion of N-terminal MLL to more than 60 different partner genes in frame. Many of the MLL partner genes contain transcription activation domains or function as transcriptional activators. Despite the heterogeneity of fusion partners, the N-terminus of MLL fusion proteins always consists of the N-terminal menin binding motif and the CXXC domain. The MLL-CXXC domain specifically recognizes unmethylated CpG sequences of the HOX-A gene. Disruption of the MLL-CXXC and HOX-A gene interaction leads to down regulation of HOX-A gene expression and may potentially reverse leukemogenesis. We have miniaturized and optimized an in-vitro assay to screen for inhibitors of the MLL-CXXC domain and HOX-A DNA interaction, which could have utility in MLL fusion leukemias.
# This is a hit validation assay that tests this hits identified in the primary screen in this secondary screen, using a Texas Red FP as a read-out.
# NIH Molecular Libraries Probe Production Network [MLPCN]
# NIH Chemical Genomics Center [NCGC]
# PI Name: John Bushweller, University of Virgina
# The affinity purified MLL-CXXC domain, unlabeled HOX-A9 DNA strand, Texas Red (FLSN) labeled HOX-A9 DNA strand were kindly supplied by the laboratory of Dr. John Bushweller, University of Virginia. All reagents were stored in single use aliquots at -80C.
# Assay buffer: 50 mM TRIS-HCl pH 7.5, 50 mM NaCl, 1 mM DTT. Add 0.05% BSA prior to reaction setup.
# 1.Dispense 1 ul of a 7 uM MLL-CXXC solution prepared in assay buffer into column 1-48.
# 2.Transfer 23 nl of compounds and unlabeled HOX-A9 per well.
# 3.Incubate for 5 minutes at ambient.
# 4.Dispense 1ul of a 50 nM TR-HOX-A9 solution prepared in assay buffer into columns 1-48
# 5.Centrifuge for 30 seconds at 1000 RPM.
# 6.Incubate for 30 minutes at ambient.
# 7.Read using the Envision reader fluorescent polarization protocol.
# Potency is the fitted concentration of half-maximal effect.
row,SMILES,Potency
1,CCOC(=O)/C(N=Nc1cc(C(=O)O)cc(C(=O)O)c1)=C(\O)CCl,142 µM (active)
2,COc1ccc(S(=O)(=O)/N=C2\C=C(NS(=O)(=O)c3ccccc3)C(=O)c3ccccc32)cc1,inactive
3,COc1ccc(-c2onc3ccc(C(C)=O)cc23)cc1,inactive
4,COc1cc(/C=C2/C(=O)NN(c3ccc(F)cc3)C2=O)cc([N+](=O)[O-])c1O,126 µM (active)
5,O=C1NN(c2ccccc2)C(=O)/C1=C/c1ccc(-c2cccc(C(=O)O)c2)o1,126 µM (active)
